Rows were chosen to be rich in hits. Some 2.4% of all compounds tested hit in one or more screens of this group.
ASK1 primary = ASK1 kinase inhibitors, primary screen, biochemical, AlphaScreen. AlphaScreen MKK6 phosphorylation by ASK1, luminescence. Mitogen-activated protein kinase kinase kinase 5 (Homo sapiens), Q99683. 22,000 tested, 0.99% active. inhibition, % at 7.44 µM; in the data active = inhibition above about 35%;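 also: 0% = median of compound wells and 100% = no enzyme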
ULK1 primary = ULK1 kinase inhibitors, primary screen, biochemical, AlphaScreen; Serine/threonine-protein kinase ULK1 (Homo sapiens), O75385; 30,000 tested, 1.9% active; inhibition, % at 5.96 µM; AlphaScreen Atg13 phosphorylation by ULK1, luminescence; in the data active = inhibition above about 43%;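 also: 0% = median of compound wells and 100% = no enzyme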
Active calls of the source: *; x = no result given; ! = not confirmed by another sample.

SMILES | ASK1 primary | ULK1 primary
O=C(Cc1csc(NC(=O)c2ccccc2)n1)Nc1ccc(F)c(F)c1 | x | -7
Cc1ncn(-c2ccc(Nc3ncc4cccc(-c5cnc6ccccc6c5)c4n3)cc2)n1 | -8 | 10
O=C(NCc1cccnc1)c1ccc2nc(-c3ccccc3)sc2c1 | 1 | -22
c1ccc(-c2ccc3cnc(Nc4ccc(-n5cnc(N6CCOCC6)n5)cc4)nc3c2)cc1 | -11 | 13
CC(C)CC(=O)Nc1ccc(-c2cn3ccccc3n2)cc1 | x | -7
O=C(c1cccc(Nc2nccc(-c3ccc4nc(C5CC5)[nH]c(=O)c4c3)n2)c1)N1CCCC1 | -26 | 80*
N[C@H]1CCC[C@@H](C(=O)Nc2ccc3cnccc3c2)C1 | 6 | 66*
Cc1cc(-c2nc(Nc3ccc(-n4cnc(N5CCOCC5)n4)cc3)ncc2Cl)no1 | -35 | 44*
c1cc(NCCN2CCOCC2)nc(NCc2ccc3c(c2)OCO3)n1 | -16 | 0
Nc1cccc(-c2cc(NCc3cccnc3)nc(N)n2)c1 | -3 | 55*
COc1ccc(Nc2nccc(-c3cc(C#N)cc(N4CCOCC4)c3)n2)cc1 | 30 | 4
c1cncc(CNc2nc(Nc3ccc4c(c3)OCO4)c3ncn(-c4ccsc4)c3n2)c1 | 29 | 53*
Oc1ccc(CCNc2nc(Nc3ncccn3)nc3nc[nH]c23)cc1 | -6 | 8
N[C@H](Cc1ccccc1)C(=O)N1CCN(c2ccc3[nH]ncc3c2)CC1 | 8 | 22
COc1ccc(-c2nc(C(=O)NCc3cccc(C(F)(F)F)c3)cs2)cc1 | -18 | 3
Cc1ncn(-c2ccc(Nc3nccc(-c4cc(F)cc(-c5cnoc5)c4)n3)cc2)n1 | 16 | 19
COc1ccc(-c2cccc(C(N)=O)n2)cn1 | -5 | 3
O=C(NC1CCN(Cc2ccccc2)CC1)c1ccc2nc(N3CCN(Cc4ccc5c(c4)OCO5)CC3)sc2c1 | 0 | 5
O=C(Nc1cccc(F)c1N1CCC2(CC1)OCCO2)c1ccc(Br)o1 | -11 | -9
COc1ccc(C(=O)NCCc2csc(-c3ccc(F)cc3)n2)c(OC)c1 | x | -23
Cn1c(Nc2nc(NCCN3CCOCC3)c3ncn(CCN4CCCC4=O)c3n2)nc2ccccc21 | -2 | 13
CC=C1[C@H]2C=C(C)C[C@]1(N)c1ccc(=O)[nH]c1C2 | x | 11
O=C(NC1CC1)c1ccc(-c2nc(NCc3cccc(C(F)(F)F)c3)c3ncn(-c4ccsc4)c3n2)cc1 | 8 | -19
c1cc(-c2ccnc(Nc3ccc(-c4nn[nH]n4)cc3)n2)cc(N2CCOCC2)c1 | -4 | -24
CC(=O)Nc1ccc(Nc2nc(Nc3ccc(-n4ccnc4)cc3)nc3nc[nH]c23)cc1 | -13 | 52*
SMILES | ASK1 primary | ULK1 primary
COc1cccc(CNS(=O)(=O)c2ccc(-c3ccnc4[nH]ccc34)cc2)c1 | -6 | 22
Cc1ccc(S(=O)(=O)n2ccn(CC(=O)Nc3cccc(Cl)c3)c2=O)cc1 | x | -10
Cc1cnc(N2CCN(Cc3ccc4c(c3)OCO4)CC2)nc1NCCN(C(C)C)C(C)C | -4 | 2
O=C1CCCN1CCCNc1nc(N2CCCC2CO)nc2c1ncn2-c1ccccc1 (configuration not stated) | -27 | -10
Nc1nccc(-c2ccc3nc(CCOc4ccc(CC(=O)NC5CC5)cc4)[nH]c3c2)n1 | 6 | 11
CN1CCN(C(=O)c2ccc(-c3ncc(C(=O)Nc4ccccc4)s3)cc2)CC1 | -4 | 0
COc1cc(Nc2cc(C)nc(Nc3cccnc3)n2)cc(OC)c1OC | 22 | 45*
CC(C)NC(=O)c1cccc(NC(=O)Nc2ccc(-c3ncnc4[nH]cc(Cl)c34)cc2)c1 | 20 | 70*
O=C1CCc2cc(S(=O)(=O)N3CCCNCC3)ccc2N1 | -23 | -8
COc1cc(Nc2nc(Nc3nccc4ccccc34)nc3nc[nH]c23)cc(OC)c1OC | -8 | 1
c1ccc2[nH]c(CNc3nc(Nc4ccc(-n5ccnc5)cc4)nc4c3ncn4-c3ccsc3)nc2c1 | 1 | 37
COc1cc(N2CCOCC2)ccc1Nc1cc(NCc2ccccc2)c(C(F)(F)F)cn1 | 1 | 18
CNC(=O)c1ccccc1Nc1cc(Nc2ccc3c(c2)OCO3)ncc1C(F)(F)F | -4 | 78*
O=C(NCCc1ccc(O)cc1)c1csc(N2CCCC2CO)n1 (configuration not stated) | 10 | 0
Cc1ncn(-c2ccc(Nc3ncc4cccc(-c5cn[nH]c5)c4n3)cc2)n1 | 8 | 44*
CNC(=O)c1ccccc1Nc1cc(Nc2ccc(N3CCSCC3)cc2OC)ncc1C#N | 33 | 86*
Cc1ncn(-c2ccc(Nc3ncc4cccc(-c5cnn(C(C)C)c5)c4n3)cc2)n1 | -10 | 66*
CCc1c[nH]c2ncnc(-c3ccc(NC(=O)Nc4cccc(C(=O)NC(C)C)c4)cc3)c12 | 18 | 16
COc1cc2nc(-c3cccc(C(C)=O)c3)nc(Nc3ccc(NC(C)=O)cc3)c2cc1OC | -3 | -22
COc1cc(Nc2nc(Nc3ccc(N4CCOCC4)cc3)ncc2C)cc(OC)c1OC | 20 | 45*
FC(F)(F)c1cccc(CNc2ccnc(Nc3ccc(N4CCOCC4)cc3)n2)c1 | 36*! | -3
OCCNc1nc(N2CCN(Cc3ccc4c(c3)OCO4)CC2)nc2c1ncn2C1CCCCC1 | 12 | -10
c1ccc2[nH]c(CNc3nc(Nc4ccncc4)nc4c3ncn4-c3ccsc3)nc2c1 | 18 | 49*
O=C(Nc1ccc(N2CCOCC2)cc1)c1cccc(Nc2ccc(-n3ccnc3)cc2)n1 | -3 | 50*
CCOC(=O)N1CCN(c2ccc(S(C)(=O)=O)cc2F)CC1 | x | -6
SMILES | ASK1 primary | ULK1 primary
c1ccc2[nH]ccc2c1 | x | 83*
O=C(C[n+]1cccc(Cl)c1)c1ccccc1 | x | -14
COc1cc(Nc2cc(C)nc(Nc3cc(OC)c(OC)c(OC)c3)n2)cc(OC)c1OC | -12 | -25
COc1cc(OC)c2cc(C(=O)O)[nH]c2c1 | x | -4
COc1ccc(CCNC(=O)c2cnc(N3CCCC3CO)s2)cc1 (configuration not stated) | -12 | 0
CN(C)c1cccc(Nc2nccc(NC3CC3)n2)c1 | -1 | 0
CC(=O)Nc1ccc(NC(=O)c2cnc(N3CCN(Cc4ccc5c(c4)OCO5)CC3)s2)cc1 | -9 | -6
c1ccc(OCCNc2nc(Nc3ccc(N4CCOCC4)cc3)nc3nc[nH]c23)cc1 | 26 | 69*
Cc1cc(C)c2c(=O)[nH]n(C3CCCCC3)c2n1 | x | 13
CC(C)n1cnc2c(Nc3ccc(N4CCOCC4)cc3)nc(Nc3cccnc3)nc21 | -7 | 49*
CNC(=O)c1ccccc1Nc1cc(Nc2ccc(OC3CCN(C)CC3)cc2OC)ncc1C(F)(F)F | 10 | 95*
O=C(NC1CCN(Cc2ccccc2)CC1)c1cnc(Nc2ccc3ncccc3c2)s1 | -6 | -30
FC(F)(F)c1ccc(Cn2cnc3c(NC4CCN(Cc5ccccc5)CC4)nc(Nc4ccccc4)nc32)cc1 | 2 | -7
CC(C)N(CCNc1nc(-c2ccc(C(N)=O)cc2)nc2c1ncn2C1CCCCC1)C(C)C | -6 | -7
O=C(Nc1ccc2[nH]ncc2c1)C1CCNCC1 | -2 | 56*
Cc1cnc(Nc2ccncc2)nc1NCCOc1ccccc1 | 6 | 50*
c1ccc(Oc2ccc(Nc3nc(N4CCOCC4)nc4c3ncn4-c3ccsc3)cc2)cc1 | 24 | 2
C#CCSc1nc2c(cnn2-c2ccc(Cl)cc2)c(=O)[nH]1 | x | -2
COC(=O)[C@@H](N)Cc1ccc(O)c(O)c1 | x | 14
